Experimental findings from PubChem BioAssay AID624308 (National Center for Advancing Translational Sciences (NCATS), 2012) are described below.

Results filed as inconclusive are left out. Calls of active or inactive are those of the source. Calls follow the shape of the dose curve; as a rule, active = well fitted inhibition curve with a large enough effect; inconclusive = small, poorly fitted or top-dose-only effect; inactive = flat fitted curve, though single readings scatter.

The target of this assay is Peptidyl-prolyl cis-trans isomerase NIMA-interacting 1 (Homo sapiens) (UniProt Q13526). Briefly: qHTS Assay to Find Inhibitors of Pin1: Hit Validation. As to conditions: Pin1 FP peptide displacement, HiFluor488 probe; series mostly up to 57.5 µM. The text has this: The unique chemical properties of Pro allow for the adoption of two completely distinct amide bond conformations (cis and trans). Peptidyl-prolyl cis/trans isomerases (PPIases) are evolutionary conserved enzymes that catalyze cis/trans isomerization of peptidyl-prolyl peptide bonds. Distinct from all other PPIases such as cyclophilins and FK506-binding proteins (FKBPs), Pin1 binds a subset of phos.Ser/Thr-Pro-containing proteins using its protein-targeting WW domain and isomerizes only specific phos.Ser/Thr-Pro bonds, which cannot be effectively catalyzed by other known PPIases. Pin1-catalyzed conformational regulation can control a spectrum of activities of many key regulators in diverse cellular processes such as cell growth, genotoxic and other stress responses, immune response, germ cell development, neuronal differentiation and survival. Pin1 has emerged as a novel molecular timer that modulates its multiple targets at various steps of a given cellular process to synergistically control the amplitude and duration of a cellular response or process. Importantly, Pin1 is tightly regulated by multiple levels and its deregulation has an important role in a growing number of pathological conditions, including cancer, Alzheimer's disease, aging, asthma and microbial infection, providing a potentially new therapeutic option. The goal of this screen is to find small-molecule inhibitors of Pin1 using a fluorescence polarization competition assay. A HiFluor-488-labeled peptide binds to the active site of Pin1 and can be displaced by compounds. Compounds were screened as a concentration-titration series that ranged from 57 uM to 0.7 nM. This is the hit validation to test the hits identified in the primary screen. NIH Molecular Libraries Probe Production Network [MLPCN] NIH Chemical Genomics Center [NCGC] MLPCN Grant: R03 DA031663 PI Name: Dr. Kun Ping Lu, Beth Israel Deaconess Medical Center
Peptidyl-prolyl cis-trans isomerase NIMA-interacting 1 (Homo sapiens), sequence (Q13526 whole entry, looked up, the tested form may be a part): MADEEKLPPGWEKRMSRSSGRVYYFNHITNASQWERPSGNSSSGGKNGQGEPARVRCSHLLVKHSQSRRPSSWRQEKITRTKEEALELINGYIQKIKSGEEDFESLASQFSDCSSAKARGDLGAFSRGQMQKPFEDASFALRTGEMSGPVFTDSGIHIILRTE
Pin1 (0.6 uM) was dispensed into black, solid 1536-well plates at 2 uL/well in 10 mM HEPES (pH 7.5), 10 mM NaCl, 0.01% Tween20, 1 mM DTT, and 1% glycerol. Then, 23 nL of compounds or DMSO were delivered to each well using a pin tool. Two uL of Pin1-1b-HiFluor488 peptide (10 mM HEPES (pH 7.5), 10 mM NaCl, 0.01% Tween20, 1 mM DTT, and 1% glycerol, 0.02 uM Pin1-1b-HiFluor488) was then dispensed, and plates were incubated at room temperature for 10 min. The plates were measured on a ViewLux plate reader for fluorescence polarization signal using a 480/20 nM nm excitation filter and 540/25 nM nm S and P emission filters with a 20 second exposure. The %Activity was determined from the corrected fluorescence polarization values. Unlabeled Pin1-1c peptide was used as a control (3.5 mM two-fold serial; 20 uM final concentration) along with a 1x (0.3 uM) and 0x (no-enzyme) Pin1 enzyme control to normalize %Activity of identified inhibitors; 0x enzyme values corresponded to 100%Activity (full inhibition), while 1x Pin1 enzyme values were used to normalize 0%Activity (no inhibition). Concentration-response curves were fitted to the signals arising from the resulting fluorescence polarization. The concentration-effect curves were then classified based on curve quality (r2), response magnitude and degree of measured activity, and compounds were subsequently categorized based on their curve class. […] Keywords: Peptidyl prolyl isomerase, Pin1, fluorescence polarization, MLSMR, MLPCN, NIH Roadmap, qHTS, NCGC
(In general: Quantitative high-throughput screening tests each substance at several concentrations.)
On to `CC(=O)Nc1ccc(Nc2c3c4c(cccc4n(C)c2=O)C(=O)c2ccccc2-3)cc1`, for which the Potency was 3.38 µM (active). On to `O=S(=O)(O)c1cc(O)c2cc(Nc3ccccc3)ccc2c1`, for which the Potency was 10.7 µM (active). As to `COc1ccccc1Nc1ccc2c(O)cc(S(=O)(=O)O)cc2c1`, the Potency was 1.2 µM (active). For `CCCCCC(=O)Nc1cc(S(=O)(=O)O)cc2cc(S(=O)(=O)O)cc(O)c12`, the Potency was 1.69 µM (active). In the case of `COc1cccc2c1C(=O)c1c(O)c3c(c(O)c1C2=O)C[C@](O)(C(C)=O)C[C@H]3O[C@@H]1C[C@@H](N)[C@@H](O)[C@@H](C)O1`, the Potency result was “inactive”. As to `COc1ccc(S(=O)(=O)Nc2cc(Sc3ncn[nH]3)c(O)c3ccccc23)cc1`, the Potency entry was “inactive”. The figure for `O=C1c2ccccc2C(=O)c2c(O)c(O)cc(O)c21` is 26.9 µM (active). To `Cc1ccc2nc(-c3ccc(N=Nc4cc(S(=O)(=O)O)c5ccccc5c4O)cc3)sc2c1S(=O)(=O)O` belongs 3.01 µM (active); to `O=S(=O)(O)c1ccc(O)c2cc(Nc3ccccc3)ccc12`, 1.69 µM (active).

On to `O=S(=O)(Nc1cc(Sc2ncn[nH]2)c(O)c2ccccc12)c1ccccc1`, for which the Potency entry was “inactive”.
